# From PubChem BioAssay (NCATS)
# Results filed as inconclusive are left out. Activity calls are given as the source filed them. Calls come from the whole dose curve. Non-standard residues stand in square brackets, D forms with d. Residues, ends and D or L forms follow the SMILES beside them. ξ: configuration not given here. ξL = CC(C)CC(N)C(=O)O
# Experiment: qHTS for inhibitors of Rabies Virus screened against the NCATS CANVASS Library (AID 1347402); note: 0% is about no effect
# Details: Rabies virus infection cell assay; series mostly up to 45.9 µM; activity change, negative = inhibition: at the top concentration
row,Structure (SMILES),"activity change, negative = inhibition"
1,C[C@@H]1C[C@H]2C[C@]3(CCCCN3C)[C@@H]3C[C@H]2[C@H](C1)N(C)C3,-24.5% (inactive)
2,COc1cc2c(cc1OC)[C@@H](c1ccc3c(c1)OCO3)C(C)[C@@H](C)C2=O (stereo not given in full),-22% (inactive)
3,CO[C@@H]1[C@H](O)[C@@H](C)O[C@@H](OC[C@@H]2C(C)OC(=O)/C=C/[C@H](C)C(O[C@@H]3O[C@H](C)CC4(OC(=O)O[C@@H]4C)C3O)[C@@H](C)CC(C)C(=O)CC[C@H]3OC23)[C@@H]1OC (stereo not given in full),-1.19% (inactive)
4,CC(C)=CCC/C(C)=C/Cc1cc([C@@H]2CC(=O)c3c(cc(O)c(CC=C(C)C)c3O)O2)ccc1O,-22.1% (inactive)
5,O=C1c2c(O)cc(O)cc2OC(c2ccc(O)cc2)C1O (stereo not given),-19% (inactive)
6,CC1C(=O)C23CCC1C[C@]21O[C@@H]2C(C)(C)C=CC(=O)[C@@]23COC1=O (stereo not given in full),-6.78% (inactive)
7,C=C1CC[C@@H](O[C@H]2C[C@@](O)([C@H](C)NC(=O)c3[nH]c(C)c(Cl)c3Cl)[C@H](O)[C@@H](C)O2)[C@@H]2C=C[C@H](C)C(/C(O)=C3/C(=O)[C@H](C(C)C)N([C@@H]4O[C@H](C)[C@H](OC(N)=O)[C@H](OC(C)=O)[C@@H]4OC)C3=O)[C@@H]12 (stereo not given in full),-1.08% (inactive)
8,COc1cc2c(cc1OC)[C@@H](c1ccc3c(c1)OCO3)C(C)C(C)C2=O (stereo not given in full),-13.6% (inactive)
9,C[C@H]1C[C@@H]([C@@H]2CC[C@]34O[C@H](CC[C@@]35C[C@H](C)C(=O)O5)CN24)OC1=O,2.14% (inactive)
10,C=C[C@@]1(C)CC[C@@H]([C@H](C)C(=O)/C=C/C(C)(C)O)O1,-16.7% (inactive)
11,C[C@@]12CCC[C@@](C)(C(=O)O)[C@H]1C[C@@H](O)[C@@]13C[C@@H](CC[C@@H]21)[C@](C)(O)C3,14.1% (inactive)
12,OCc1ccc2ocnc2c1,-6.39% (inactive)
13,O=Cc1ccc2n1C[C@@]1(C[C@H](O)[C@@H](CO)O1)OC2,4.33% (inactive)
14,COc1ccc2[nH]c3c(c2c1)CCN1C[C@H]2C[C@@H](OC(=O)c4cc(OC)c(OC)c(OC)c4)[C@H](OC)[C@@H](OC)[C@H]2C[C@H]31,-5.03% (inactive)
15,C[C@@H]1O[C@@H](Oc2c(-c3ccc(O)cc3)oc3cc(O)cc(O)c3c2=O)[C@H](O)[C@H](O)[C@H]1O,-2.11% (inactive)
16,CC[C@@H](C)[C@H]1NC(=O)C(CC(C)C)NC(=O)[C@@H](CC(C)C)NC(=O)[C@H](Cc2c[nH]c3ccccc23)NC(=O)CNC(=O)[C@@H](CC(N)=O)NC1=O (stereo partly drawn) (cyclo(GW[dL][ξL][dI][dN])),-11.9% (inactive)
17,C=C1C[C@@]23C=CC(=O)[C@@](C)(CCC(=O)Nc4c(OC5O[C@H](CO)[C@@H](O)[C@H](O)[C@H]5O)ccc(C(=O)O)c4O)C2C[C@@H]1CC3 (stereo not given in full),7.66% (inactive)
18,CN1CC[C@@]23c4ccccc4N[C@@H]1[C@@]21CCN(C)[C@@H]3Nc2ccccc21,1.81% (inactive)
19,CCC(C)=C1OC(=O)[C@H](C)[C@H](O)[C@H](Cc2cccnc2)NC(=O)C(NC(=O)c2ncccc2O)C(C)OC1=O (stereo not given in full),-2.69% (inactive)
20,C/C=C/C=C/C1(O)C2C=C3C(=O)CC45C(=O)C(O)=C(C)C(=O)C4C1C1(C(=O)C(O)=C(C)C(=O)C351)C2C (stereo not given),1.29% (inactive)

row,Structure (SMILES),"activity change, negative = inhibition"
1,COc1ccc2oc3c(OC)c(OC)c(OC)c(OC)c3c(=O)c2c1,-7.41% [at 9.14 µM] (inactive)
2,O[C@H]1c2ccccc2-c2c3c(cc4c2[C@@H]1NCC4)OCO3,-20.4% (inactive)
3,CN1C(=O)C(=O)N2C(=C[C@]3(c4c[nH]c5ccccc45)c4ccccc4N[C@H]23)C1=O,-6.33% (inactive)
4,COC12OC1(C13OC1(OC)C(=O)c1cc4cc(C)oc(=O)c4c(O)c1C3O)C(O)c1c(cc3cc(C)oc(=O)c3c1O)C2=O (stereo not given),-32.7% (inactive)
5,Cc1cc(O)cc2oc(C[C@H](C)O)cc(=O)c12,-15.3% (inactive)
6,CNc1ccc(Cl)cc1C(=O)OC[C@]1(C)[C@H]2CC[C@]3(C)[C@@H](C[C@@H](OC)[C@H](C)[C@H]3C3=C(O)C(=O)OC3O)[C@]2(C)CC[C@H]1O (stereo not given in full),-5.13% (inactive)
7,CC1=C(C)C(=O)OC(C(C)C2(O)CCC3C4C5OC5C5(O)CC=CC(=O)C5(C)C4CCC32C)C1 (stereo not given),-2.28% (inactive)
8,CC(=O)O[C@H]1CC[C@@]2(C)C(CC[C@]3(C)C2CC=C2C4CC(C)(C)CC[C@]4(C)CC[C@]23C)C1(C)C (stereo not given in full),2.83% (inactive)
9,CN1CCc2cc3c(c4c2C1(C)C(=O)c1cc(O)ccc1-4)OCO3 (stereo not given),-17.4% (inactive)
10,CC[C@@H]1C[C@@]2(CC)OC(=O)[C@@]3(CC)[C@H](CC)[C@@H]1[C@@H]23,-2.6% (inactive)
11,C=C1C(=O)C[C@H]2C[C@@H]1[C@]2(C)CCC=C(C)C,-7.23% (inactive)
12,CC(=O)O[C@H]1C[C@@]2(C)[C@@H](CC[C@H]3[C@@]4(C)C=CC(=O)[C@@H](C)[C@@H]4[C@H](OC(C)=O)C(=O)[C@@]32C)/C1=C(\CCC=C(C)C)C(=O)O,-0.717% (inactive)
13,CC(=O)N[C@H](C)c1nc(/C=C/C=C/C(=O)CC2CC(=O)CC[C@]2(C)O)cs1 (stereo not given in full),-4.07% (inactive)
14,O=C1C[C@@H](c2ccc(O)c(-c3c(O)cc(O)c4c3O[C@H](c3ccc(O)cc3)CC4=O)c2)Oc2cc(O)cc(O)c21,-7.3% [at 27.4 µM] (inactive)
15,COc1c(O)cc2oc(-c3ccccc3)cc(=O)c2c1O,-20.1% (inactive)
16,C=C1C[C@@]23C=CC(=O)[C@@](C)(CCC(=O)Nc4c(O)ccc(C(=O)O)c4O)C2C[C@@H]1C(O)C3 (stereo not given in full),6.85% (inactive)
17,C=C[C@@]1(C)CC[C@@H]([C@H](C)C(C)=O)O1,7.36% (inactive)
18,CN1CC[C@]23c4ccccc4N[C@H]1[C@]21CCN(C)[C@H]3Nc2ccccc21,8.97% (inactive)
19,O=C(O)CC1OCc2c(O)cccc21 (stereo not given),-1.57% (inactive)
20,C/C=C(/CO)C(=O)O[C@@H]1[C@H](O)[C@@H](C(=O)OC)O[C@@H]2C[C@H]3OC(n4cnc5c(N)ncnc54)[C@H](OC)[C@H]3O[C@@]12O (stereo not given in full),26% (inactive)
